# In PubChem BioAssay (NCATS):
# Values joined by “and” are separate entries in the source; they are usually repeats but may differ in a detail not shown here. Identical values can stand only once. Records with an inconclusive call do not appear. A call without a number means that no potency is given here. Active and inactive are the calls of the source. Unless noted, the call rests on the fitted dose curve; in most records, active means well fitted curve in the direction sought with a large enough effect; inconclusive means small, poorly fitted or top-dose-only effect, or another doubt; inactive means no such curve, though single readings can be large; an effect the other way counts as inactive or inconclusive.
# Tests used:
# [1] = Cell Viability - LYMP2-019 (AID 973);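 further: cells exposed to compound for 24 h at 37 °C; nearly all actives have a fitted effect of over 55% in size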
# Summary of the method: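 Luminescent ATP read-out (CellTiter-Glo, 30 min room temperature) served as the viability measure after 24 hr treatment of lymphoblastoid cells at 37 C. Concentration-response data were fitted to the Hill equation for AC50.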
# [2] = Cell Viability - LYMP2-008 (AID 980);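 further: cells exposed to compound for 24 h at 37 °C; nearly all actives have a fitted effect of over 60% in size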
# Summary of the method: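 qHTS, human lymphoblastoid line, 2500 cells/well; 5 hr preincubation, 24 hr compound, 37 C. CellTiter-Glo ATP luminescence. AC50 via Hill equation. Tetraoctylammonium bromide positive control.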
# [3] = Cell Viability - LYMP2-024 (AID 988); further: nearly all actives have a fitted effect of over 60% in size
# Summary of the method: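 Steps: seed 2500 cells/well, 5 hr 37 C; add compound, 24 hr 37 C; add CellTiter-Glo, 30 min room temperature; read luminescence. AC50 derived by Hill modelling of concentration-dependent ATP loss.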
# [4] = molecular target: Estrogen receptor (Homo sapiens) (UniProt P03372); test: qHTS assay for small molecule antagonists of estrogen receptor alpha signaling (AID 588513; active means well fitted curve in the direction sought with a large enough effect in the signal ratio, with a control signal flat, not every such curve was filed as active; the % refers to the signal ratio)
# Estrogen receptor (Homo sapiens), sequence (P03372 whole entry, looked up): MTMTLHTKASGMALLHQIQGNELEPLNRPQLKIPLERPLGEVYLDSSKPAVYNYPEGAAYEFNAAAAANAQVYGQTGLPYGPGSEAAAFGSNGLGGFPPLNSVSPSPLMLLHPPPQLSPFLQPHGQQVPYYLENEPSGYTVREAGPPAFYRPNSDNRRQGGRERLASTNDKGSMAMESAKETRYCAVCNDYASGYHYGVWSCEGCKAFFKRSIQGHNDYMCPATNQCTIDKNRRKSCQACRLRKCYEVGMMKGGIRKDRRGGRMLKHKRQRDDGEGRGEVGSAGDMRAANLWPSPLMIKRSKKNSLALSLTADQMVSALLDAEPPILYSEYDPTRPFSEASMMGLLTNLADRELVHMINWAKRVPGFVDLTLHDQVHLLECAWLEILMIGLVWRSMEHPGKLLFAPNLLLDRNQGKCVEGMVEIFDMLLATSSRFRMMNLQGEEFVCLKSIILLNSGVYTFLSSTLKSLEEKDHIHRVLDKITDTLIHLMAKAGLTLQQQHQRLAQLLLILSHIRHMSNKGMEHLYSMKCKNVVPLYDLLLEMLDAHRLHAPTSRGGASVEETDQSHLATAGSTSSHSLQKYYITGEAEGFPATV
# Summary of the method: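 Antagonist-mode qHTS in ER-alpha-UAS-bla HEK 293 cells: compound titration, 0.5nM estradiol for 18 h, CCF4 fluorescence, Hill-derived IC50.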
# [5] = molecular target: Peroxisome proliferator-activated receptor delta (Homo sapiens) (UniProt Q03181); test: qHTS assay for small molecule agonists of peroxisome proliferator-activated receptor delta signaling (AID 588534; calls by dose curve)
# Peroxisome proliferator-activated receptor delta (Homo sapiens), sequence (Q03181 whole entry, looked up): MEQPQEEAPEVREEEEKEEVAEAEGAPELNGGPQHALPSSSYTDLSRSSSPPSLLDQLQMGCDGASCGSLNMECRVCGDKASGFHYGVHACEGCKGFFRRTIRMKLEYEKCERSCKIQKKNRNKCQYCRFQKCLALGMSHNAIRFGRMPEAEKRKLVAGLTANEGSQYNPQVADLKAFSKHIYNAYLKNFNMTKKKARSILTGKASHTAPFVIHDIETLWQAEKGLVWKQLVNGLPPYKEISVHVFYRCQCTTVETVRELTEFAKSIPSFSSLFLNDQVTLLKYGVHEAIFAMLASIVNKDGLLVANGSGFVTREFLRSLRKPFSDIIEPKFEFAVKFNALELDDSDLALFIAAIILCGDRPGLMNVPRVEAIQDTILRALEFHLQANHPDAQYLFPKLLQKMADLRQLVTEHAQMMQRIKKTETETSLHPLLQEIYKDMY
# Summary of the method: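 Fluorescence from CCF4 substrate cleavage by beta-lactamase reporter, read 2 hrs at RT, measured agonist activity. Compounds were tested with 18 hrs exposure at 37 C. Concentration-response data fitted to Hill equation.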
# [6] = qHTS assay to identify small molecules that stimulate interleukin-8 (IL-8) secretion (AID 651758; active means well fitted activation curve with a large enough effect in the signal ratio; the % refers to the signal ratio; further: potency means the concentration at half of the fitted maximal effect)
# Summary of the method: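 THP-1, 2000 cells/well; cpd 16 h, 37 C; add cryptate + XL665 anti-IL-8 Abs; RT 1-3 h; TR-FRET read.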
# [7] = qHTS assay for small molecule activators of the human pregnane X receptor (PXR) signaling pathway (AID 720659; call rule not given here)
# [8] = Cell Viability - Jurkat (AID 426;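 active means dose-dependent loss of cell ATP signal giving a full or clear fitted curve, ranked by lower potency value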; further: potency means the concentration at half of the fitted maximal effect); details: qHTS
# Summary of the method: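 qHTS, 1536-well; Jurkat E6-1, 5000 cells/well, complete medium; cpd 40 hr, 37 °C; CellTiter-Glo 20 min RT; luminescence. AC50 by Hill fit.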
# [9] = Cell Viability - Hek293 (AID 427;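 active means compounds whose dose-response curve shows a full or clear partial loss of cell viability, called from curve shape rather than a numeric limit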;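 further: potency means the concentration at half of the fitted maximal effect; cells exposed to compound for 40 hours at 37 °C before reading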); details: qHTS
# Summary of the method: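 AC50 values derive from Hill-modelled concentration-response of ATP-based luminescence, normalized between DMSO-only and 100 uM tamoxifen controls. Cells were exposed in complete culture medium for 40 hr at 37 °C before detection.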
# [10] = Cell Viability - N2a (AID 540); details: N2a mouse neuroblastoma cell viability; at 92.2 µM (top of the series); further: nearly all actives have a fitted effect of over 45% in size
# Summary of the method: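 Luminescent ATP signal (CellTiter-Glo, 20 min at room temperature) served as the viability read-out after N2a cells were treated with compounds for 40 hours at 37 °C. Concentration-response data were fitted to the Hill equation for AC50.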
# [11] = Cell Viability - NIH 3T3 (AID 541); details: NIH 3T3 cell viability, qHTS; activity change, negative = cytotoxicity: at 92.2 µM (top of the series); further: nearly all actives have a fitted effect of over 25% in size
# Summary of the method: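 Luminescent ATP signal (CellTiter-Glo) served as the viability read-out after NIH 3T3 cells were exposed to compounds over a concentration range for 40 hr at 37 °C. Hill-equation modelling of concentration-response data gave AC50.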
# [12] = Cell Viability - LYMP2-006 (AID 978);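 further: cells exposed to compound for 24 hours; nearly all actives have a fitted effect of over 60% in size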; further: potency means the concentration at half of the fitted maximal effect
# Summary of the method: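 In this cytotoxicity screen, the human lymphoblastoid line grew in complete medium with test compounds for 24 hr at 37 C. Cellular ATP served as the viability signal.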
# [13] = Cell Viability - LYMP2-007 (AID 979);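 further: cells exposed to compound for 24 h before reading; nearly all actives have a fitted effect of over 60% in size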; further: potency means the concentration at half of the fitted maximal effect
# Summary of the method: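 Luminescent ATP signal (CellTiter-Glo) serves as the viability read-out after 24 hr compound treatment of lymphoblastoid cells in complete medium at 37 C. Concentration-response data were fitted to the Hill equation to give AC50 values.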
# [14] = molecular target: Vitamin D3 receptor (Homo sapiens) (UniProt P11473); test: qHTS assay for small molecule antagonists of vitamin D receptor signaling (AID 588541; calls by dose curve;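 further: receptor activated by calcitriol during compound treatment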)
# Vitamin D3 receptor (Homo sapiens), sequence (P11473 whole entry, looked up): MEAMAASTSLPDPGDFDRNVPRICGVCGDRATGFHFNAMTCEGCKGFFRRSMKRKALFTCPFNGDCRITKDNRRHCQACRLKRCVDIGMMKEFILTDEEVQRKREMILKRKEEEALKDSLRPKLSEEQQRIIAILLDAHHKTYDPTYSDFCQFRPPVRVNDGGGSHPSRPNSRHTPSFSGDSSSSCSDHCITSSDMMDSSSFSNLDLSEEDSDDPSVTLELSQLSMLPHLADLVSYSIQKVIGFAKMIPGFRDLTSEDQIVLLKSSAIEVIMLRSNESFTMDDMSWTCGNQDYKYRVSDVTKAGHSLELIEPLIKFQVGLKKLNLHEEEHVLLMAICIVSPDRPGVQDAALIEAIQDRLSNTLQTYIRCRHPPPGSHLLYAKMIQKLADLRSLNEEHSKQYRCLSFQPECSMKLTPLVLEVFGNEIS
# Summary of the method: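 VDR-UAS-bla HEK293T cells (2000/well, 2% charcoal-stripped FBS) were treated with titrated compounds plus 1-alpha,25-dihydroxyvitamin D3 (50 nM or 3 nM final) for 16 h at 37 C. CCF4 beta-lactamase fluorescence was read; Hill fits gave IC50.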
# [15] = molecular target: Vitamin D3 receptor (Homo sapiens) (UniProt P11473); test: qHTS assay for small molecule agonists of vitamin D receptor signaling (AID 588543; calls by dose curve)
# Summary of the method: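 Measured: β-lactamase reporter activity (CCF4, 405 nm excitation, 460/530 nm emission) in HEK293T VDR-UAS-bla cells after 16 h compound exposure at 37 °C. Normalization against 50 nM 1α,25-dihydroxyvitamin D3 and DMSO; Hill-fit EC50.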
# [16] = qHTS assay for small molecule agonists of retinoid X receptor alpha signaling (AID 588544; calls by dose curve); details: HEK293T RXRa-UAS-bla, beta-lactamase reporter, 18 h; 530 nm emission
# [17] = molecular target: Retinoic acid receptor RXR-alpha (Homo sapiens) (UniProt P19793); test: as above
# Retinoic acid receptor RXR-alpha (Homo sapiens), sequence (P19793 whole entry, looked up): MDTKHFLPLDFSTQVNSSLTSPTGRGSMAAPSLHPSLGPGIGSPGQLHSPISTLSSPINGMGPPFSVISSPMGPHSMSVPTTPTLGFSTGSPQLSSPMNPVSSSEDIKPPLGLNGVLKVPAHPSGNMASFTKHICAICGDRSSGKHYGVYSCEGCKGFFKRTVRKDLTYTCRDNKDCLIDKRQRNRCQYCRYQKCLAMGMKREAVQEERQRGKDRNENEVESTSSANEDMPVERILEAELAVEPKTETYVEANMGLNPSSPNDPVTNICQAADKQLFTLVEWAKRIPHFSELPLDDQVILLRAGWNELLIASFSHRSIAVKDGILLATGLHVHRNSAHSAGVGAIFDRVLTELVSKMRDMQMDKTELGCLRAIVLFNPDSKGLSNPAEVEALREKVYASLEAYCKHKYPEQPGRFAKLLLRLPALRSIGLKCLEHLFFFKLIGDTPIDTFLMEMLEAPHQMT
# [18] = molecular target: Voltage-gated inwardly rectifying potassium channel KCNH2 (Homo sapiens) (UniProt Q12809); test: qHTS Assay for Small Molecule Inhibitors of the Human hERG Channel Activity (AID 588834);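 further: top concentration of the series differs between compounds; lower thallium flux fluorescence means stronger hERG block; nearly all actives have a fitted effect of over 50% in size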
# Voltage-gated inwardly rectifying potassium channel KCNH2 (Homo sapiens), sequence (Q12809 whole entry, looked up): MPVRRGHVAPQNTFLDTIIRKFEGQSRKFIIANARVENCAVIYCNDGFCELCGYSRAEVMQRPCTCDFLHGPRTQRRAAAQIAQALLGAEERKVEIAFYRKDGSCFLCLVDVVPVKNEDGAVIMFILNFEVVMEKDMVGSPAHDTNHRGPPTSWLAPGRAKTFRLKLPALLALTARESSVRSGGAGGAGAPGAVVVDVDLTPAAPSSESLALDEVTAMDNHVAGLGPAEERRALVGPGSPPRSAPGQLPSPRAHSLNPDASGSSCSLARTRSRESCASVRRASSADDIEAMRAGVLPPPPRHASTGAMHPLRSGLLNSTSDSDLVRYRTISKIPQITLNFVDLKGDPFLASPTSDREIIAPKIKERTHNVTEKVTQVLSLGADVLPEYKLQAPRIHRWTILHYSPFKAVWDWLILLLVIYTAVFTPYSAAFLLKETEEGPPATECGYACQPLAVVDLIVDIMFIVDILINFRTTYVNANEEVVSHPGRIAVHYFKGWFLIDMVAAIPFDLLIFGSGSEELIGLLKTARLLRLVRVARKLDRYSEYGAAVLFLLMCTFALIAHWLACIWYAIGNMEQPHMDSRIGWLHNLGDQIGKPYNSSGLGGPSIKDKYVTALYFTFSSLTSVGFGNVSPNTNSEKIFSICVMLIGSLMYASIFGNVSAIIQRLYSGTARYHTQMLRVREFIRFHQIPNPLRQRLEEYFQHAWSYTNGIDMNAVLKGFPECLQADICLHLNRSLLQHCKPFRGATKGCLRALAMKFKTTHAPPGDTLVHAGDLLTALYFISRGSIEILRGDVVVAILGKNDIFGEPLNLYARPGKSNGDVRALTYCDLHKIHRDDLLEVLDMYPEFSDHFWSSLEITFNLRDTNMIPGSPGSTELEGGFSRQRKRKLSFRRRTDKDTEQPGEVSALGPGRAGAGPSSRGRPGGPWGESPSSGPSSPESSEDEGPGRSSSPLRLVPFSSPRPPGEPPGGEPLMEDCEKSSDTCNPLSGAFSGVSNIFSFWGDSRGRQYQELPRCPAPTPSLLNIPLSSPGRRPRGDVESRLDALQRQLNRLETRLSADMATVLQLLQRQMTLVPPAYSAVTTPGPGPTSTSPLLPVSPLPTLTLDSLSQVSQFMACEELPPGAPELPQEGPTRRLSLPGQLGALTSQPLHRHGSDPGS
# Summary of the method: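 Blockade is seen as reduced FluxOR thallium-flux fluorescence in U2OS cells expressing hERG from a BacMam construct, in Opti-MEM with 2% FCS. Concentration-response data fitted to the Hill equation for AC50.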
# [19] = qHTS assay for small molecule agonists of the antioxidant response element (ARE) signaling pathway (AID 651741; active means well fitted activation curve with a large enough effect in the signal ratio; the % refers to the signal ratio; further: potency means the concentration at half of the fitted maximal effect)
# Summary of the method: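 Compounds in DMSO are pinned onto HepG2 ARE-bla cells (2,000/well) that were preincubated 5 h; plates stay 16 h at 37 C, then beta-lactamase activity is detected with LiveBLAzer B/G substrate by fluorescence.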
# [20] = molecular target: Peroxisome proliferator-activated receptor gamma (Homo sapiens) (UniProt P37231); test: qHTS assay for small molecule agonists of peroxisome proliferator-activated receptor gamma signaling (AID 588536; active means well fitted curve in the direction sought with a large enough effect in the signal ratio, with a control signal flat, not every such curve was filed as active; the % refers to the signal ratio)
# Peroxisome proliferator-activated receptor gamma (Homo sapiens), sequence (P37231 whole entry, looked up): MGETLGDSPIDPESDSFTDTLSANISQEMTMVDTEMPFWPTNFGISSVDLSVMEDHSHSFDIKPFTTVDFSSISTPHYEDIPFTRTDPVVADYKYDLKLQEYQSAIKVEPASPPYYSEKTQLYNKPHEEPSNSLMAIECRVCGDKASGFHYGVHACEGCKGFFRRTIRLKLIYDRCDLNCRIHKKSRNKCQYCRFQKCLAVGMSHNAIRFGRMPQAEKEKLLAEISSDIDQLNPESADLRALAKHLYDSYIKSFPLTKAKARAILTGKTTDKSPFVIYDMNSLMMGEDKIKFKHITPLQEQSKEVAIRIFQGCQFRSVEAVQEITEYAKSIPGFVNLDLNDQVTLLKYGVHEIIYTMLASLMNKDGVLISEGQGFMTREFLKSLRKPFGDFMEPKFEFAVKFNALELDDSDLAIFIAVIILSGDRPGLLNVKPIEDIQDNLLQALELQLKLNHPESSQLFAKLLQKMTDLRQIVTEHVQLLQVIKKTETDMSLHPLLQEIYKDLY
# Summary of the method: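 HEK293 UAS-bla reporter line, 1% charcoal/dextran FBS; titration, 16 h, 37 C; CCF4 loading 2 h RT; fluorescence 460/530 nm. Normalized to rosiglitazone 2 uM = 100%, DMSO = 0%.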
SMILES,Potency [1],Potency [2],Potency [3],Potency [4],outcome [5],Potency [6],outcome [7],Potency [8],Potency [9],"activity change, negative = cytotoxicity [10]","activity change, negative = cytotoxicity [11]",Potency [12],Potency [13],outcome [14],outcome [15],max response [16],Potency [17],Potency [18],Potency [19],outcome [20]
ClC1=C(Cl)C2(Cl)C3C(Cl)C=CC3C1(Cl)C2(Cl)Cl (stereo not drawn),inactive,inactive,inactive,inactive,inactive,26.6 µM (active),inactive,–,–,–,–,–,–,–,–,–,–,–,–,–
O=C(O)COc1ccc(Cl)cc1Cl,inactive,inactive,inactive,–,–,–,inactive,> 92 µM (inactive),> 92 µM (inactive),9.64% (inactive) and 3.72% (inactive),-11.4% (inactive) and -12.3% (inactive),inactive,inactive,inactive,inactive,29.1%,inactive,inactive,48.6 µM (active),–
C=CCc1ccc2c(c1)OCO2,inactive,inactive,inactive,–,–,inactive,inactive,> 92 µM (inactive),> 92 µM (inactive),-3.41% (inactive),-6.05% (inactive),inactive,inactive,inactive,inactive,1.6%,inactive,inactive,–,inactive
CNC(=O)O/N=C/C(C)(C)SC,inactive,inactive,–,inactive,inactive,inactive,–,> 92 µM (inactive),> 92 µM (inactive),-2.66% (inactive),-9.42% (inactive),inactive,inactive,–,–,-12.4% and 19.1% and 1.84%,inactive,inactive,27.3 µM (active),inactive
c1ccc(N=Nc2ccccc2)cc1,–,–,inactive,–,–,–,inactive,47.9 µM (active),> 92 µM (inactive),1.26% (inactive),-2.38% (inactive),inactive,31.6 µM (active),inactive,inactive,8.95% and -1.18%,inactive,inactive,–,inactive
ClC1=C(Cl)C2(Cl)C3C4C=CC(C4)C3C1(Cl)C2(Cl)Cl (stereo not drawn),–,–,–,inactive,inactive,42.2 µM (active),–,–,–,–,-10.7% (inactive),39.8 µM (active),inactive,inactive,inactive,–,–,–,66.8 µM (active),inactive
CNC(=O)N(C)c1nnc(C(C)(C)C)s1,–,–,–,inactive,inactive,–,–,–,–,–,–,–,–,inactive,inactive,-5.03%,inactive,–,inactive,inactive
